The list is not random: actives were taken first. Their share in the collection is about 8%.
FMDV antiviral: foot and mouth disease virus antiviral activity. FMDV antiviral cell-based qHTS. AID 1159524. 1.2% of 410,000 active. Potency, µM (highest dose often 57.9 µM), for inactives: at the top dose activity change, negative = inhibition, hits mostly inhibitors; calls by dose curve; tested in HEK293T cells; also: read-out not given here; potency is read from the fitted curve at half-maximal effect; % is scaled to controls: 0 for no effect and ±100 for the full control effect; nearly all actives have a fitted effect of over 45% in size
HCV inh: blocks hepatitis C virus | 3.4% of 340,000 active | Potency, µM (highest dose often 41.8 µM), inactives show top-dose activity change, negative = inhibition, actives largely listed as inhibitors | Huh7.5.1 HCVcc-Cre infection, luciferase reporter, 44 h | AID 651820; active = well fitted inhibition curve with a large enough effect; inconclusive = small, poorly fitted or top-dose-only effect, or another doubt; inactive = no such curve, though single readings can be large or run the other way; also: potency is read from the fitted curve at half-maximal effect; % is scaled to controls: 0 for no effect and ±100 for the full control effect
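Infectious HCV cell culture screen: compound-treated cells (1,000/well, pre-plated 4 h) are infected with HCVcc-Cre at roughly 0.5 moi and grown 44 h. Infection is quantified by luciferase signal after 15 min substrate incubation at room temperature.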
SARS PLpro yeast: blocks SARS-CoV papain-like protease in a yeast assay; S. cerevisiae expressing SARS-CoV PLpro, growth rescue; 0.19% of 330,000 active; Potency, µM (top dose mostly 32.9 µM), for the others: at the highest dose activity, positive = growth rescue, most hits filed as activators; AID 485353; calls by dose curve; also: potency is read from the fitted curve at half-maximal effect; 0% is about no effect; nearly all actives have a fitted effect of over 55% in size
HCMV inh: human cytomegalovirus inhibition. HFF cells, HCMV-luciferase reporter, 72 h; stronger effect = lower value. activity change, negative = inhibition, % at 57.5 µM. 4.5% of 410,000 active. AID 1259415; in the data active = activity change below about -60%; inconclusive = no clear call, values can overlap the other calls; inactive = above about -39%; also: % is scaled to controls: 0 for no effect and ±100 for the full control effect
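Two-dose cell screen: HFF monolayers treated with compounds and infected with luciferase-expressing HCMV at 1 PFU/cell, 72 h at 37C, then lysed for luciferase measurement.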
Marburg entry inh: inhibitors of Marburg virus binding or cell entry | Marburg virus pseudotyped entry inhibition, cell reporter | Potency, µM (titrated, usually from 37.8 µM), without a hit: at the top dose activity change, negative = inhibition, usual class: inhibitors | 1.8% of 300,000 active | AID 540276; calls by dose curve; tested in HEK293 cells; also: potency is read from the fitted curve at half-maximal effect; % is scaled to controls: 0 for no effect and ±100 for the full control effect
Lassa entry inh: blocks Lassa virus binding to or entry into cells. Lassa virus pseudotype entry inhibition, cell reporter. Potency, µM (series often up to 37.9 µM), for the others: at the top dose activity change, negative = inhibition, hits mostly inhibitors. 1.2% of 300,000 active; calls by dose curve; tested in HEK293 cells; also: potency is read from the fitted curve at half-maximal effect; % is scaled to controls: 0 for no effect and ±100 for the full control effect; nearly all actives have a fitted effect of over 50% in size
Active calls of the source: *; u = inconclusive; x = no result shown; [ ] = another dose, or the depositor's remark.

SMILES	FMDV antiviral	HCV inh	SARS PLpro yeast	HCMV inh	Marburg entry inh	Lassa entry inh
Cc1ccc(S(=O)(=O)CCc2nc3ccccc3n2CCC#N)cc1	-26.1%	u	-6.8%	-80.8*	-2.3%	-16.5%
CCCCOc1ccc(N(CC(=O)NC(C)(C)CC)C(=O)CCC(=O)Nc2ccccn2)cc1	-6.9%	9.0%	0.7%	53.2	8.91µM*	u
CC12CCC(C(=O)Nc3cc(Cl)ccc3Cl)(C(Br)C1=O)C2(C)C (stereo unspecified)	u	-3.6%	15.5%	u	u	u
Cc1cccc(/C=N/Nc2ccc3ccccc3n2)c1	6.31µM*	u	-1.6%	-30.5	x	x
CC(=Nc1ccc(C)cc1)c1sc2ccccc2c1O	x	12.6µM*	-25.3%	11.4	u	u
CCOc1ccc(N2CC(C(=O)Nc3ccc4c(c3)OCCO4)CC2=O)cc1 (stereo unspecified)	u	0.6%	-0.6%	-33.0	-22.5%[46.1 µM]	14.6%
COc1ccccc1NC(=S)N(Cc1ccco1)Cc1cc2cccc(C)c2[nH]c1=O	-2.8%	u	16.3%	-21.1	u	-3.1%
CC(C)CCNC(=O)CCn1c(=O)c2cccn2c2cccnc21	-0.5%	x	x	-60.2*	x	17.5%[46.1 µM]
O=C(NCc1ccc(Cl)cc1)O[C@H]1CC[C@@]23CCCN2C(=O)CCC[C@H]3[C@H]1Cc1ccccc1	x	x	x	11.9	x	x
COC(=O)NC/C=C\c1nc(CCCO)co1	x	x	x	x	-24.0%[14.2 µM]	x
CC1(C)CC(NC(=O)N2c3ccccc3Sc3ccccc32)CC(C)(C)N1	-2.6%	-5.9%	0.7%	-1.1	3.16µM*	-4.2%
CCS(=O)(=O)NCc1c(C)ncc2c1CCN(C(=O)c1ccc(F)cc1)C2	-14.9%	x	x	x	x	x
CC1CCCC(C)N1C(=O)c1ccc(S(=O)(=O)NCc2ccco2)cc1 (stereo unspecified)	-12.1%	10.8%	0.1%	-76.1*	7.5%[46.1 µM]	19.7%
O=C(NC(NC(=S)Nc1ccccc1Cl)C(Cl)(Cl)Cl)c1cccc(Cl)c1 (stereo unspecified)	0.0%	u	-11.0%	-98.7*	u	u
O=C(O)CC12CC3CC(C1)CC(n1cncn1)(C3)C2	-2.6%	6.3%	1.5%	78.4	13.4%[46.1 µM]	-1.2%
CCOC(=O)c1cccc(NC(=O)NCc2ccc3c(c2)CCN3C(=O)CC)c1	-20.4%	x	x	14.7	x	-12.2%[46.1 µM]
COCCN(C(=O)CCC(=O)Nc1cc(C)on1)C(C(=O)NC(C)(C)C)c1ccccc1Cl (stereo unspecified)	25.1%	21.4%	-0.6%	-62.5*	9.4%	9.8%
CN1CCC(N(C)S(=O)(=O)c2ccc(NC(=O)c3ccc(S(=O)(=O)N(C)C)cc3)cc2)CC1	-13.9%	u	-0.8%	-24.0	u	u
O=C(O)c1cccc(COc2ccc(CO)cc2Cl)c1	x	0.0%	3.3%	24.5	u	0.291µM*
COc1ccccc1CNCC(O)Cn1c2ccccc2c2ccccc21 (stereo unspecified)	u	11.2µM*	-0.7%	-99.2*	8.2µM*	16.4µM*
O=C1CCCc2ccc3ccccc3c21	2.8%	-13.3%	x	-18.2	3.8%	-0.5%
Cc1cc(C)c2nc(NC(=O)c3ccc(S(=O)(=O)N4CCc5ccccc54)cc3)sc2c1	u	x	x	-29.5	x	3.3%[46.1 µM]
COCCNC(=O)c1ccc2c(c1)CCN2S(C)(=O)=O	-4.6%	13.9%	-1.9%	-61.8*	-7.6%[46.1 µM]	3.6%[46.1 µM]
O=C(OCCOc1cccc(Cl)c1)c1cc(S(=O)(=O)N2CCOCC2)ccc1F	-21.5%	25.1µM*	-3.5%	-7.0	7.6%	20.2%
CCOC(=O)c1ccc(-n2[nH]c(-c3ccccc3)cc2=O)cc1	u	14.1µM*	-23.5%	30.3	-11.7%	u
SMILES	FMDV antiviral	HCV inh	SARS PLpro yeast	HCMV inh	Marburg entry inh	Lassa entry inh
Cc1cc(C)cc(NC(=O)CN(C)S(=O)(=O)c2ccc3c(c2)CCC(=O)N3)c1	-4.1%	x	x	8.8	-1.4%[46.1 µM]	10.1%[46.1 µM]
O=C(CNC(=O)c1ccco1)N=Nc1c(O)n(CCc2ccccc2)c2ccccc12	-23.6%	u	-1.4%	-84.0*	x	x
COc1ccc(S(=O)(=O)NC(C(=O)NCCc2ccccn2)C(C)C)cc1 (stereo unspecified)	-4.4%	20.9%	-7.1%	-66.5*	7.1%	29.9%
N#C/C(=C\C=C\c1ccccc1)C(=O)Nc1ccccc1	1.5%	-15.5%	-1.0%	u	-20.1%	-1.1%
OCCC1CN(CC(c2ccccc2)c2ccccc2)CCN1C1CCCC1 (stereo unspecified)	-17.1%	u	0.5%	-31.6	13µM*	u
COc1ccc(/C=C2\SC(=S)N(CCC(=O)Nc3cccc(O)c3)C2=O)cc1OC	5.9%	-22.5%	1.4%	-24.1	18.0%[46.1 µM]	11.0%[46.1 µM]
CC1=C(c2ccccc2)SC2=NCCN21	-6.9%	u	0.2%	48.9	x	x
CCN(CC)CCCNC(=O)CSc1nc(-c2cccs2)cc(C(F)(F)F)n1	-10.0%	u	1.0%	u	-28.0%[46.1 µM]	u
Cc1ccc(S(=O)(=O)n2cc(C=O)c3ccccc32)cc1	3.1%	-27.9%	0.0%	25.7	x	x
O=C(Cn1cccc1C(=O)c1ccccc1)NCCC1=CCCCC1	14.6%	-2.1%	-0.1%	-64.3*	-22.8%[14.2 µM]	-1.6%
COc1ccccc1NC(=O)N(C)C[C@H]1Oc2ncc(Br)cc2C(=O)N([C@H](C)CO)C[C@H]1C	-14.2%	x	x	-4.2	x	x
COc1ccc(CNC(=S)Nc2ccc(Br)cc2)cc1	35.8%	u	9.6%	u	6.5%	-19.6%
Oc1ccc(/C=N/Nc2nc(N3CCCCCC3)nc(N3CCCCCC3)n2)c(O)c1	u	u	-1.1%	-89.3*	u	u
CS(=O)(=O)Nc1ccc(C(=O)Nc2ccc3ccccc3c2)cc1	65.8%	u	8.5%	56.1	17.9%	2.2%
COc1ccc(S(=O)(=O)N(C)C)cc1NCC(=O)Nc1ccc(Br)c(C)c1	-18.1%	10µM*	-0.3%	u	u	-18.7%
Cc1cc2cc(CCNC(=O)C(=O)c3c[nH]c4ccccc34)c(=O)[nH]c2cc1C	1.0%	-17.6%	-2.0%	-14.2	u	12.6µM*
O=C(CCNC(=O)OCC1c2ccccc2-c2ccccc21)NOCc1ccccc1	-11.3%	-7.9%	-1.3%	-77.0*	x	x
O=C(/C=C\Nc1ccc2c(c1)OCO2)c1ccc(Cl)s1	u	2.4%	-0.4%	70.0	u	u
NC(=O)CCC1NC(=S)N(Cc2ccccc2)C1=O (stereo unspecified)	-13.8%	2.5%	1.0%	-66.9*	7.8%	u
CN(C)c1cccc(C(=O)N2CCC(c3c[nH]c4ccccc34)(c3c[nH]c4ccccc34)CC2)c1	15.4%	x	x	13.0	-26.2%[46.1 µM]	-27.2%[46.1 µM]

Bioassay records from PubChem BioAssay.
